Measurements published in PubChem BioAssay (EPA / NIEHS).
“And” between values parts separate entries of the source, which are not always exact repeats. Equal values may be shown once. Records with an inconclusive call do not appear. Some structures have more than one record in an assay (separate samples or runs), and their calls can disagree. The source made the active and inactive calls. Rule for the calls: active = hit-call score of the fitted dose curve at least 0.9, where 1 is the maximum; inconclusive = response in the unintended direction; inactive = score below 0.9.

Each compound was assayed against Estrogen receptor (Homo sapiens) (UniProt P03372) (assay: NVS_NR_hER: NovaScreen (NVS) Nuclear Receptor Binding Assay for human Estrogen Receptor (ER) (AID 2283348)).
Chain of Estrogen receptor (Homo sapiens) (P03372 whole entry, looked up, the tested form may be a part): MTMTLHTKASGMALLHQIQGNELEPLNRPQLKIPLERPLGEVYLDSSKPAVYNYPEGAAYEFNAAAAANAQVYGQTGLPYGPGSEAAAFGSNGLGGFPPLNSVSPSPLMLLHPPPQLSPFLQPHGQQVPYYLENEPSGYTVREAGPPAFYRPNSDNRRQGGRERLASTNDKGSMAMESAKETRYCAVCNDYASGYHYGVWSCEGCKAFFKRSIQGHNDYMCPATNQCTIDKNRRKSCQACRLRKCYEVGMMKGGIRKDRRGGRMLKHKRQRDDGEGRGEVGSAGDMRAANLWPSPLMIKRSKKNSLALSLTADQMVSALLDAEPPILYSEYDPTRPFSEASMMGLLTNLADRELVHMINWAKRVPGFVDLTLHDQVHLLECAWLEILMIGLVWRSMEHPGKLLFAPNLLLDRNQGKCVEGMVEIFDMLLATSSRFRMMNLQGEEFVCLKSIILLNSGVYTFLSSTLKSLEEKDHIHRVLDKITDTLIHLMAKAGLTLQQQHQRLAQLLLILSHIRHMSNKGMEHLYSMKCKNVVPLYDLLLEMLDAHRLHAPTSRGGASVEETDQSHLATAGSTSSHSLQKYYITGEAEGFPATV
Procedure, shortened: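 MCF7-derived receptor extract, radiolabelled ligand, competitive displacement. Read: scintillation counts at 18 h. DMSO = negative control/baseline. Primary 25 uM duplicate; follow-up concentration–response.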
For `CC1=C(/C=C/C(C)=C/C=C/C(C)=C/C(=O)O)C(C)(C)CCC1`, the outcome was “inactive”.
`OC1CCC(C2CCCCC2)CC1` (configuration not stated) was tested, and the outcome was “inactive”.
For `Oc1cc2ccccc2c2ccccc12`, the outcome was “inactive”.
For `c1ccc2cc3c(ccc4ccccc43)cc2c1`, the outcome was “inactive”.
With `C[C@@H]1C[C@H]2[C@@H]3CCC4=CC(=O)C=C[C@]4(C)[C@@]3(F)[C@@H](O)C[C@]2(C)[C@@]1(O)C(=O)COP(=O)(O)O` the outcome was “inactive”.
In the case of `CC[C@H](c1ccc(O)cc1)[C@@H](CC)c1ccc(O)cc1`, the AC50 is reported as 0.0334 nM (active) and 2.46 nM (active) and 2.68 nM (active).
In the case of `OCCC(F)(F)C(F)(F)C(F)(F)C(F)(F)C(F)(F)C(F)(F)C(F)(F)C(F)(F)F`, the outcome is reported as “inactive”.
In the case of `CCCCCCCCCCCCc1ccccc1S(=O)(=O)O`, the AC50 is reported as 40.6 µM (active).
`CCN(CC)CCNc1ccc(CNC=O)c2sc3ccc(OC)cc3c(=O)c12` was tested, and the outcome was “inactive”.
With `NC(=O)N1C(=O)C(C(=O)c2cc(Cl)cs2)c2cc(F)c(Cl)cc21` (configuration not stated) the outcome was “inactive”.
With `CCCOC(=O)c1ccc(O)cc1` the AC50 was 6.72 µM (active) and 10.6 µM (active).
With `NC(=O)N(O)[C@@H]1C=C[C@H](Oc2cccc(Oc3ccc(F)cc3)c2)C1` the outcome was “inactive”.
With `CN(C)C=O` the outcome was “inactive”.
For `ClC1=C(Cl)C(Cl)(Cl)C(Cl)=C1Cl`, the outcome was “inactive”.
In the case of `Cc1oc(-c2ccccc2)nc1CCOc1ccc(C[C@H](Nc2ccccc2C(=O)c2ccccc2)C(=O)O)cc1`, the outcome is reported as “inactive”.
With `O=C(O)Cc1cc(I)c(Oc2cc(I)c(O)c(I)c2)c(I)c1` the outcome was “inactive”.

These compounds were tested against Estrogen receptor (Homo sapiens) (UniProt P03372) (assay: OT_ER_ERaERa_1440: Odyssey Thera (OT) 24-hour HEK293T Protein-Complementation Assay for Estrogen Receptor-alpha/-alpha Homodimer (AID 2283349);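 note: hits raise fluorescence above DMSO for agonists and antagonists alike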).
Procedure, shortened: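 Cells (HEK293T) carrying the fragment-tagged ERα LBD (aa 310-547) pair are treated with chemical for 24 hours. Nuclear and/or cytoplasmic fluorescence is then quantified on a laser scanning cytometer. Activity is scored as signal gain against DMSO.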
In the case of `O=C(O)c1ccccc1C(c1ccc(O)cc1)c1ccc(O)cc1`, the outcome is reported as “inactive”.
With `COc1ccc([N+](=O)[O-])cc1N` the outcome was “inactive”.
`CC1=C(/C=C/C(C)=C/C=C/C(C)=C/C(=O)O)C(C)(C)CCC1` was tested, and the outcome was “inactive”.
For `OC1CCC(C2CCCCC2)CC1` (configuration not stated), the outcome was “inactive”.
In the case of `CC(=O)NC1(c2cccc(F)c2)CCN(CC[C@@]2(c3ccc(Cl)c(Cl)c3)CN(c3ccccc3)C(=O)CO2)CC1`, the outcome is reported as “inactive”.
For `Oc1cc2ccccc2c2ccccc12`, the outcome was “inactive”.
For `c1ccc2cc3c(ccc4ccccc43)cc2c1`, the outcome was “inactive”.
For `C[C@@H]1C[C@H]2[C@@H]3CCC4=CC(=O)C=C[C@]4(C)[C@@]3(F)[C@@H](O)C[C@]2(C)[C@@]1(O)C(=O)COP(=O)(O)O`, the outcome was “inactive”.
In the case of `O=C(OCCOCCOC(=O)c1ccccc1)c1ccccc1`, the outcome is reported as “inactive”.
With `CC(=O)CC(C)(C)O` the outcome was “inactive”.
In the case of `OCCC(F)(F)C(F)(F)C(F)(F)C(F)(F)C(F)(F)C(F)(F)C(F)(F)C(F)(F)F`, the outcome is reported as “inactive”.
`CCCCCCCCCCCCc1ccccc1S(=O)(=O)O` was tested, and the outcome was “inactive”.
For `CCN(CC)CCNc1ccc(CNC=O)c2sc3ccc(OC)cc3c(=O)c12`, the outcome was “inactive”.
In the case of `NC(=O)N1C(=O)C(C(=O)c2cc(Cl)cs2)c2cc(F)c(Cl)cc21` (configuration not stated), the outcome is reported as “inactive”.
`CCCOC(=O)c1ccc(O)cc1` was tested, and the AC50 was 31.2 µM (active).
For `NC(=O)N(O)[C@@H]1C=C[C@H](Oc2cccc(Oc3ccc(F)cc3)c2)C1`, the outcome was “inactive”.
In the case of `CN(C)C=O`, the outcome is reported as “inactive”.
With `CCCCCCCC(=O)O` the outcome was “inactive”.
For `ClC1=C(Cl)C(Cl)(Cl)C(Cl)=C1Cl`, the outcome was “inactive”.
With `Cc1oc(-c2ccccc2)nc1CCOc1ccc(C[C@H](Nc2ccccc2C(=O)c2ccccc2)C(=O)O)cc1` the outcome was “inactive”.
For `Cc1ccc(S(=O)(=O)O)c(C)c1`, the AC50 was 56.2 µM (active) and the outcome was “inactive”.
With `COCC(C)OCC(C)O` (configuration not stated) the outcome was “inactive”.
For `CCCCCCCCCCCCCCCS(=O)(=O)Oc1ccccc1`, the outcome was “inactive”.
For `CC[C@H](C)[C@@H](C(=O)O)n1sc2ccccc2c1=O`, the outcome was “inactive”.
For `O=C(O)Cc1cc(I)c(Oc2cc(I)c(O)c(I)c2)c(I)c1`, the outcome was “inactive”.
`CCc1ccc(CCOc2ccc(CC3SC(=O)NC3=O)cc2)nc1` (configuration not stated) was tested, and the AC50 was 75.1 µM (active).
In the case of `C#C[C@]1(O)CC[C@H]2[C@@H]3CCC4=CC(=O)CC[C@@H]4[C@H]3CC[C@@]21C`, the outcome is reported as “inactive”.
For `CC#C[C@]1(O)CC[C@H]2[C@@H]3CCC4=CC(=O)CCC4=C3[C@@H](c3ccc(N(C)C)cc3)C[C@@]21C`, the outcome was “inactive”.
With `COC(=O)CCCCC(=O)OC` the outcome was “inactive”.

The compounds below were run against Estrogen receptor (Homo sapiens) (UniProt P03372) (assay: OT_ER_ERaERa_0480: Odyssey Thera (OT) 8-hour HEK293T Protein-Complementation Assay for Estrogen Receptor-alpha/-alpha Homodimer (AID 2283351);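 note: rise in fluorescence from reassembled reporter fragments on ERα LBD homodimer in nucleus or whole cell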).
Procedure, shortened: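 HEK293T cells stably expressing a PCA pair of ER alpha LBD (residues 310-547) were dosed for 8 hours. The gain in fluorescence intensity, nuclear for agonists and whole-cell for antagonists, was measured by laser scanning cytometry against DMSO vehicle.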
For `O=C(O)c1ccccc1C(c1ccc(O)cc1)c1ccc(O)cc1`, the outcome was “inactive”.
In the case of `O=C(OCCOCCOC(=O)c1ccccc1)c1ccccc1`, the outcome is reported as “inactive”.
In the case of `OCCC(F)(F)C(F)(F)C(F)(F)C(F)(F)C(F)(F)C(F)(F)C(F)(F)C(F)(F)F`, the outcome is reported as “inactive”.
In the case of `CCCCCCCCCCCCc1ccccc1S(=O)(=O)O`, the outcome is reported as “inactive”.
`CCCOC(=O)c1ccc(O)cc1` was tested, and the AC50 was 38.4 µM (active).
`Cc1oc(-c2ccccc2)nc1CCOc1ccc(C[C@H](Nc2ccccc2C(=O)c2ccccc2)C(=O)O)cc1` was tested, and the outcome was “inactive”.
In the case of `O=C(O)Cc1cc(I)c(Oc2cc(I)c(O)c(I)c2)c(I)c1`, the outcome is reported as “inactive”.
With `CCc1ccc(CCOc2ccc(CC3SC(=O)NC3=O)cc2)nc1` (configuration not stated) the AC50 was 76.7 µM (active).
In the case of `CC#C[C@]1(O)CC[C@H]2[C@@H]3CCC4=CC(=O)CCC4=C3[C@@H](c3ccc(N(C)C)cc3)C[C@@]21C`, the outcome is reported as “inactive”.

What follows are compounds tested against Estrogen receptor (Homo sapiens) + Estrogen receptor beta (Homo sapiens) (UniProt P03372+Q92731) (assay: OT_ER_ERaERb_0480: Odyssey Thera (OT) 8-hour HEK293T Protein-Complementation Assay for Estrogen Receptor-alpha/-beta Heterodimer (AID 2283352)).
Chain of Estrogen receptor (Homo sapiens) + Estrogen receptor beta (Homo sapiens) (P03372 whole entry, looked up, the tested form may be a part): as above
Chain of Estrogen receptor (Homo sapiens) + Estrogen receptor beta (Homo sapiens) (Q92731 whole entry, looked up, the tested form may be a part): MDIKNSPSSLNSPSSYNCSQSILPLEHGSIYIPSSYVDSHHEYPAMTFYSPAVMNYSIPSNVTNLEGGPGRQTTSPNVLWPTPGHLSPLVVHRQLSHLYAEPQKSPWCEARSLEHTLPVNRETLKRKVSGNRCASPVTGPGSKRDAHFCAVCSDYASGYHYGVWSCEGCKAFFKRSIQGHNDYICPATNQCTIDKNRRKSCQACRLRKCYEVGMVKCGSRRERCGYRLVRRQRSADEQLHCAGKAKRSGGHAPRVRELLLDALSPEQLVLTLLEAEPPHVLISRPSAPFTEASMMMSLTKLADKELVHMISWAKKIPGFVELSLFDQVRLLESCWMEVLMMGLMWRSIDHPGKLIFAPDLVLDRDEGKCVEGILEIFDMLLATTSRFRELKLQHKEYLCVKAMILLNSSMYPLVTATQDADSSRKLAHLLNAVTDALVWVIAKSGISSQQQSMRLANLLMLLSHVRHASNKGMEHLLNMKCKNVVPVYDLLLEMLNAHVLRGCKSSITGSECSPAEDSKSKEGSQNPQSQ
Procedure, shortened: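 Fluorescence increase from reconstituted reporter fragments, quantified by laser scanning cytometer, reflects ER-alpha/ER-beta heterodimer formation in human HEK293T cells. Exposure 8 h; positive-direction fitting against DMSO vehicle.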
In the case of `O=C(O)c1ccccc1C(c1ccc(O)cc1)c1ccc(O)cc1`, the outcome is reported as “inactive”.
With `COc1ccc([N+](=O)[O-])cc1N` the outcome was “inactive”.
`OC1CCC(C2CCCCC2)CC1` (configuration not stated) was tested, and the AC50 was 50 µM (active) and 34.5 µM (active) and 48.7 µM (active) and the outcome was “inactive”.
`C[C@@H]1C[C@H]2[C@@H]3CCC4=CC(=O)C=C[C@]4(C)[C@@]3(F)[C@@H](O)C[C@]2(C)[C@@]1(O)C(=O)COP(=O)(O)O` was tested, and the outcome was “inactive”.
In the case of `CC(=O)CC(C)(C)O`, the outcome is reported as “inactive”.
`OCCC(F)(F)C(F)(F)C(F)(F)C(F)(F)C(F)(F)C(F)(F)C(F)(F)C(F)(F)F` was tested, and the outcome was “inactive”.
`CCCOC(=O)c1ccc(O)cc1` was tested, and the AC50 was 16.7 µM (active).
`NC(=O)N(O)[C@@H]1C=C[C@H](Oc2cccc(Oc3ccc(F)cc3)c2)C1` was tested, and the outcome was “inactive”.
`CN(C)C=O` was tested, and the outcome was “inactive”.
With `CCCCCCCC(=O)O` the outcome was “inactive”.
`COCC(C)OCC(C)O` (configuration not stated) was tested, and the outcome was “inactive”.
`CCCCCCCCCCCCCCCS(=O)(=O)Oc1ccccc1` was tested, and the outcome was “inactive”.
`CC[C@H](C)[C@@H](C(=O)O)n1sc2ccccc2c1=O` was tested, and the outcome was “inactive”.
In the case of `O=C(O)Cc1cc(I)c(Oc2cc(I)c(O)c(I)c2)c(I)c1`, the outcome is reported as “inactive”.
In the case of `CCc1ccc(CCOc2ccc(CC3SC(=O)NC3=O)cc2)nc1` (configuration not stated), the outcome is reported as “inactive”.
For `C#C[C@]1(O)CC[C@H]2[C@@H]3CCC4=CC(=O)CC[C@@H]4[C@H]3CC[C@@]21C`, the outcome was “inactive”.
